A short description of assay [1]: qHTS assay to identify aromatase inhibitors - cell viability counter screen (AID 743084).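 Further: cells stimulated with testosterone during compound exposure; nearly all actives have a fitted effect of over 55% in size.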
Assay [2] deals with Aryl hydrocarbon receptor (Homo sapiens) (UniProt P35869). Nature of the assay: qHTS assay to identify small molecule that activate the aryl hydrocarbon receptor (AhR) signaling pathway (AID 743085). Further: nearly all actives have a fitted effect of over 15% in size. Further: potency means the concentration at half of the fitted maximal effect.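 On activation: HG2L7.5c1 human HepG2 liver cells with stably integrated DRE-driven firefly reporter; series mostly up to about 70 µM.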 The procedure, abridged: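 Stably transfected human liver carcinoma cells (HG2L7.5c1; 20 DRE-firefly luciferase) were incubated 5 h, dosed, and kept 24 h at 37C. Agonism was scored from increased luciferase luminescence.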
Aryl hydrocarbon receptor (Homo sapiens), sequence (P35869 whole entry, looked up): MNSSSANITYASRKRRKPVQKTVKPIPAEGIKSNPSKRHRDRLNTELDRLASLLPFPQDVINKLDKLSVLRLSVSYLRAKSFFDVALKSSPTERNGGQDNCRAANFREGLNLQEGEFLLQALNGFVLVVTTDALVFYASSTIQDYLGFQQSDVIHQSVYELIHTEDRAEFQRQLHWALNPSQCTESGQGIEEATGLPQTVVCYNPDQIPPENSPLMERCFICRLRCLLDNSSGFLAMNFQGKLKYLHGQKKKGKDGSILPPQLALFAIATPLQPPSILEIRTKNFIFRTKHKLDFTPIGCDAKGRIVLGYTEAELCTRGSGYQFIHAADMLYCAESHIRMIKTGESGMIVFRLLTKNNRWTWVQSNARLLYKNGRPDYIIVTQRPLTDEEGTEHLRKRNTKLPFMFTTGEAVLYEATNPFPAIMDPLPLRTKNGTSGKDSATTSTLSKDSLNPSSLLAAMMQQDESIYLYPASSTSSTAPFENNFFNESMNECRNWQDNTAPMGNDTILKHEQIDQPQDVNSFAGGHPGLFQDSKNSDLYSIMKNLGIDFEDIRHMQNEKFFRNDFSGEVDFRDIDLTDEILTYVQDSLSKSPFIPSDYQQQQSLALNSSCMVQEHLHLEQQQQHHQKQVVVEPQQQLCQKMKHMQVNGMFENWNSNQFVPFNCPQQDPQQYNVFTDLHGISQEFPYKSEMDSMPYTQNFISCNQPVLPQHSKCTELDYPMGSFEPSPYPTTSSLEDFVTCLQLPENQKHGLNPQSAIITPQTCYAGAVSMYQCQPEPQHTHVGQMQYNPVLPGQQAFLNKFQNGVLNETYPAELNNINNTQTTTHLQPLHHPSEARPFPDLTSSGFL

Assay [3] can be described thus: qHTS assay to identify small molecule that activate the aryl hydrocarbon receptor (AhR) signaling pathway - cell viability counter screen (AID 743086).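 Further: HepG2 liver cells carrying the AhR DRE luciferase reporter; series mostly up to about 70 µM; nearly all actives have a fitted effect of over 45% in size.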 The method in brief:
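HepG2-AhR-luc (HG2L7.5c1) cells, 4000/well, treated 24 h at 37 C with compound; viability measured as CellTiter-Fluor fluorescence after 30 min in the same wells as the luciferase read.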

In assay [4] the target is Peroxisome proliferator-activated receptor gamma (Homo sapiens) (UniProt P37231). Nature of the assay: qHTS assay to identify small molecule agonists of the peroxisome proliferator-activated receptor gamma (PPARg) signaling pathway (AID 743094; active means well fitted activation curve with a large enough effect in the signal ratio in the repeat runs, not every such curve was filed as active; the % refers to the signal ratio). The procedure, abridged:
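GeneBLAzer PPARg UAS-bla HEK293H cells carrying a stably integrated beta-lactamase reporter were pre-incubated 5 h at 37C, then exposed to compounds in DMSO for 17 h at 37C; LiveBLAzer B/G FRET substrate was added for 1 h at room temperature and fluorescence read.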
For orientation: qHTS replaces the single test concentration by a dilution series.

Assay [5] shares this target. The experiment in a line: qHTS assay to identify small molecule antagonists of the peroxisome proliferator-activated receptor gamma (PPARg) signaling pathway (AID 743191; calls by dose curve; further: series mostly up to about 63 µM; nearly all actives have a fitted effect of over 30% in size). The method in brief:
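GeneBLAzer PPARg UAS-bla HEK293H cells, 5 h post-plating, exposed to compounds 17 h at 37C. LiveBLAzer B/G FRET substrate added for 1 h at room temperature; beta-lactamase reporter read by fluorescence intensity.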

Assay [6] can be described thus: qHTS assay to identify small molecule antagonists of the peroxisome proliferator-activated receptor gamma (PPARg) signaling pathway - cell viability counter screen (AID 743194). Further: nearly all actives have a fitted effect of over 55% in size. The method in brief:
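Cytotoxicity counter screen in PPARg-bla HEK293H cells, same wells as reporter assay. Compounds plus 50 nM rosiglitazone (final) for 17 h at 37 C, then viability read by CellTiter-Glo luminescence.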

A short description of assay [7]: qHTS assay for small molecule agonists of the antioxidant response element (ARE) signaling pathway (AID 743202; active means well fitted activation curve with a large enough effect in the signal ratio in the repeat runs, not every such curve was filed as active; the % refers to the signal ratio; further: potency means the concentration at half of the fitted maximal effect). The method in brief:
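Agonist mode reporter screen: HepG2 cells with ARE-controlled beta-lactamase are incubated with test compounds for 16 h at 37 C, and beta-lactamase activity is measured as fluorescence of cleaved B/G FRET substrate.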

The nature of assay [8]: qHTS assay for small molecule agonists of the antioxidant response element (ARE) signaling pathway - cell viability counter screen (AID 743203; calls by dose curve; further: nearly all actives have a fitted effect of over 55% in size). The procedure, abridged: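 CellSensor ARE-bla HepG2 cells, 2,000 per well, rested 5 hrs at 37C/5% CO2, then exposed to compound in DMSO for 16 hrs; viability read as CellTiter-Glo luminescence after 30 min at room temperature, in the reporter wells.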

Assay [9] can be described thus: qHTS assay for small molecule activators of the heat shock response signaling pathway - cell viability counter screen (AID 743209). Further: nearly all actives have a fitted effect of over 50% in size. The method in brief: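 CellSensor HSE-bla HeLa cells, plated overnight at 37 C/5% CO2, were exposed to compounds in DMSO for 5 h at 37 C. Viability was then read in the same wells by CellTiter-Glo luminescence after 30 min at room temperature.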

Assay [10] in a line: qHTS assay for small molecule activators of the heat shock response signaling pathway (AID 743210; active means well fitted activation curve with a large enough effect in the signal ratio in the repeat runs, with a control signal flat, not every such curve was filed as active; the % refers to the signal ratio;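 further: HeLa cells with beta-lactamase reporter driven by heat shock elements; series mostly up to about 63 µM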). The procedure, abridged: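 Quantitative high-throughput format using an engineered HeLa line in which heat shock response elements drive beta-lactamase; after 5 h with compound, cells received a B/G FRET substrate and fluorescence was read.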
The nature of assay [11]: qHTS assay to identify small molecule agonists of the peroxisome proliferator-activated receptor delta (PPARd) signaling pathway - cell viability counter screen (AID 743211). Further: nearly all actives have a fitted effect of over 55% in size. The method in brief:
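In the same wells used for beta-lactamase reporter measurement, cytotoxicity is scored by CellTiter-Glo. HEK293H PPARd-bla cells receive compound for 17 h at 37C following a 5 h settling period.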

For assay [12], the target named is Peroxisome proliferator-activated receptor delta (Homo sapiens) (UniProt Q03181). Nature of the assay: qHTS assay to identify small molecule agonists of the peroxisome proliferator-activated receptor delta (PPARd) signaling pathway (AID 743212; calls by dose curve). The procedure, abridged: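 Quantitative high-throughput agonist screen in a HEK293H beta-lactamase reporter line under UAS control. Compounds in DMSO, at 37 C. Fluorescence read after 2 h with FRET substrate at room temperature.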
Peroxisome proliferator-activated receptor delta (Homo sapiens), sequence (Q03181 whole entry, looked up): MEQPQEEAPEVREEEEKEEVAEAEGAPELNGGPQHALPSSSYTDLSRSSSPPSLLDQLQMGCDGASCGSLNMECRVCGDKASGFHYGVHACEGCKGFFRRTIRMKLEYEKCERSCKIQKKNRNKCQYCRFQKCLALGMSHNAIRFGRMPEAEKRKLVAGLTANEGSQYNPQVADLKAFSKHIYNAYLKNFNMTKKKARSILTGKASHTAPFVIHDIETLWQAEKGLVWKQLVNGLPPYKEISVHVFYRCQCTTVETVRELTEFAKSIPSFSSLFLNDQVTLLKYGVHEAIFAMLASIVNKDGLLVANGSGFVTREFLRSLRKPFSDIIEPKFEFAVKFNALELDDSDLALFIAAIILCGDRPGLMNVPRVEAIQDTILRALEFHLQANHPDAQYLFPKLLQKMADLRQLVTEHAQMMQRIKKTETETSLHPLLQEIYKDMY

Assay [13] can be described thus: qHTS assay to identify small molecule antagonists of the peroxisome proliferator-activated receptor delta (PPARd) signaling pathway - cell viability counter screen (AID 743213). Further: nearly all actives have a fitted effect of over 50% in size. The procedure, abridged:
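Cytotoxicity counter screen: CellTiter-Glo luminescence read 30 min after addition, in the same wells as the reporter assay. There, PPARd UAS-bla HEK293H cells (3000/well) were treated 17 h at 37 C with compound and 300 nM L165041.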

For assay [14], the target named is Peroxisome proliferator-activated receptor delta (Homo sapiens) (UniProt Q03181). The experiment in a line: qHTS assay to identify small molecule antagonists of the peroxisome proliferator-activated receptor delta (PPARd) signaling pathway (AID 743215; active means well fitted inhibition curve with a large enough effect in the signal ratio in the repeat runs, not every such curve was filed as active; the % refers to the signal ratio;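 further: cells stimulated with agonist L165041 at 300 nM final during compound exposure; series mostly up to about 62 µM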). The method in brief: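 PPARd UAS-bla HEK293H cells were pre-incubated 5 h at 37 C, then given test compounds in DMSO plus agonist L165041 (300 nM final). After 17 h at 37 C, beta-lactamase FRET substrate was added; fluorescence read after 2 h at room temperature.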

A short description of assay [15]: qHTS assay to identify small molecule agonists of the farnesoid-X-receptor (FXR) signaling pathway - cell viability counter screen (AID 743218). Further: nearly all actives have a fitted effect of over 45% in size. The procedure, abridged: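 FXR-UAS-bla HEK 293T cells, plated 5 h at 37 C, were exposed to compounds for 16 h at 37 C. CellTiter-Glo was then added to the same wells as the bla readout; luminescence read after 30 min at room temperature.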

A short description of assay [16]: qHTS assay to identify small molecule antagonists of the farnesoid-X-receptor (FXR) signaling pathway - cell viability counter screen (AID 743221; active means well fitted cell-killing curve with a large enough effect in the repeat runs, not every such curve was filed as active; further: nearly all actives have a fitted effect of over 50% in size). The procedure, abridged: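 Here viability was scored by luminescence after CellTiter-Glo addition to wells already read for beta-lactamase. Prior treatment: compound plus CDCA (50 uM final), 16 h, 37 C, HEK 293T FXR-bla cells.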

Assay [17] deals with Vitamin D3 receptor (Homo sapiens) (UniProt P11473). Nature of the assay: qHTS assay to identify small molecule antagonists of the vitamin D receptor (VDR) signaling pathway (AID 743223; active means well fitted inhibition curve with a large enough effect in the signal ratio in the repeat runs, not every such curve was filed as active; the % refers to the signal ratio). The procedure, abridged:
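Inhibition of agonist-driven VDR signalling is scored in VDR-bla cells: 3 nM final 1alpha,25-dihydroxyvitamin D3 plus compound, 16 h at 37C, then beta-lactamase detection by FRET substrate fluorescence after 2 h.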

Assay [18] concerns the target Bile acid receptor (Homo sapiens) (UniProt Q96RI1). Nature of the assay: qHTS assay to identify small molecule antagonists of the farnesoid-X-receptor (FXR) signaling pathway (AID 743217; active means well fitted inhibition curve with a large enough effect in the signal ratio in the repeat runs, not every such curve was filed as active; the % refers to the signal ratio). The procedure, abridged:
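FXR-UAS-bla HEK 293T cells pre-incubated 5 h at 37 °C, then exposed to compounds with chenodeoxycholic acid (50 uM final) for 16 h at 37 °C. Beta-lactamase reporter read by LiveBLAzer B/G FRET substrate fluorescence after 2 h at room temperature.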

Assay [19] shares this target. Nature of the assay: qHTS assay to identify small molecule agonists of the farnesoid-X-receptor (FXR) signaling pathway (AID 743220; active means well fitted activation curve with a large enough effect in the signal ratio in the repeat runs, not every such curve was filed as active; the % refers to the signal ratio). The method in brief:
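Beta-lactamase reporter under UAS control in GeneBLAzer FXR HEK 293T cells (5000/well) measured with LiveBLAzer FRET substrate after 2 h at room temperature. Compound exposure lasted 16 h at 37C.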

Assay [20] deals with Vitamin D3 receptor (Homo sapiens) (UniProt P11473). The experiment in a line: qHTS assay to identify small molecule agonists of the vitamin D receptor (VDR) signaling pathway (AID 743222; calls by dose curve). The procedure, abridged: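 VDR-bla cells were plated 4 h at 37C/5% CO2, then exposed to compounds in DMSO for 16 h. After LiveBLAzer B/G FRET substrate addition and 2 h at room temperature, beta-lactamase reporter fluorescence was read.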
Vitamin D3 receptor (Homo sapiens), sequence (P11473 whole entry, looked up): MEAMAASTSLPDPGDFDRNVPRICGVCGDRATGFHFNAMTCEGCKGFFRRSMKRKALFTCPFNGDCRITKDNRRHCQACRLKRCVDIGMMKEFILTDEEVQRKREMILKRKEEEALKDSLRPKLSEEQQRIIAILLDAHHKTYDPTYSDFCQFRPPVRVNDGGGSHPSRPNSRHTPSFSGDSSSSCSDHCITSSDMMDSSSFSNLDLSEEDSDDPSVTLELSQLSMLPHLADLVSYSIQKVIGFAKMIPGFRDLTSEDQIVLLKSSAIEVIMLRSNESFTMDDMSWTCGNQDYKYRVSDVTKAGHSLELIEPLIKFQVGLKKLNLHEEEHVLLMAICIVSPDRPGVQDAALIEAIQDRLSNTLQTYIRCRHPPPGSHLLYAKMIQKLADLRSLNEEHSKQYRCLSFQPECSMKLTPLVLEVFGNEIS

Results filed as inconclusive are left out. Unmarked numbers belong to inactive results. The source made the active and inactive calls. Unless noted, the call rests on the fitted dose curve; in most records, active means well fitted curve in the direction sought with a large enough effect in the repeat runs; inconclusive means weak or mixed curves; inactive means no such curve, though single readings can be large; an effect the other way counts as inactive or inconclusive.

Peroxisome proliferator-activated receptor gamma (Homo sapiens), sequence (P37231 whole entry, looked up): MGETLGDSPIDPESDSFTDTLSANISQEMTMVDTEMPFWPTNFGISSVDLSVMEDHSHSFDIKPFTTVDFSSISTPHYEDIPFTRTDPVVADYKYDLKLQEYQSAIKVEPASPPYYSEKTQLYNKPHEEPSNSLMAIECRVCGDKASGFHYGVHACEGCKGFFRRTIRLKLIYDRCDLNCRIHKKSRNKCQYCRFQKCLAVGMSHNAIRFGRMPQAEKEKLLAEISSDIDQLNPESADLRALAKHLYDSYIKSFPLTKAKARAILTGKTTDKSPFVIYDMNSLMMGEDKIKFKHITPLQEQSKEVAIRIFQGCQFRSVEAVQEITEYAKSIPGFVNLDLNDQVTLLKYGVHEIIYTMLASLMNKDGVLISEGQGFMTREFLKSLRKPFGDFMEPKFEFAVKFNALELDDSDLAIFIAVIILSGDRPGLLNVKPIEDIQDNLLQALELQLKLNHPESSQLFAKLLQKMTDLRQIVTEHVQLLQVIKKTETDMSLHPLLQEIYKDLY
Bile acid receptor (Homo sapiens), sequence (Q96RI1 whole entry, looked up): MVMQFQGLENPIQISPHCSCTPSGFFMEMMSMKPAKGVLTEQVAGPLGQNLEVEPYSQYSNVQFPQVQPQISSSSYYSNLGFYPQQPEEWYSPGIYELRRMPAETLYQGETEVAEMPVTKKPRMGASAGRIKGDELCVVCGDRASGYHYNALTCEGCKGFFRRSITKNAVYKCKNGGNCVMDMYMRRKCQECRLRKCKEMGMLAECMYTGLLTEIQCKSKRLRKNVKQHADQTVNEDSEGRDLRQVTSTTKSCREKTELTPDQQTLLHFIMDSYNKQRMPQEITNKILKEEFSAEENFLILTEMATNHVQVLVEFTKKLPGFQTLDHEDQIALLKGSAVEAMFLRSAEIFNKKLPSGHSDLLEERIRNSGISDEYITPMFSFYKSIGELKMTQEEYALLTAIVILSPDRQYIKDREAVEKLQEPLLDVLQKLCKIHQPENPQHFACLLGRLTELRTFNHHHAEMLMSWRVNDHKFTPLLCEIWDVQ

As to `CN=C(NC#N)Nc1ccc(C2=NNC(=O)CC2C)cc1` (stereo not given), the Potency result in assay [1], in [2], in [3], in assay [5], in [7] and in assay [15] was “inactive” each time. In addition, the compound was called inactive in assay [4], in [6], in assay [8], in assay [9], in assay [10] and in assay [11]. Also, the call in [12], in assay [13], in [14], in assay [16] and in assay [17] was inactive.
Take `CC(=O)c1ccc2c(c1)Cc1ccccc1-2`: the Potency result in [1], in assay [3], in assay [5], in assay [18], in assay [15] and in assay [19] was “inactive” in each case. Moreover, the Potency in assay [2] is 54.5 µM (active); in assay [7], 7.7 µM (active). Further, the compound was classed as inactive in [4], in assay [6], in assay [8], in [9], in assay [11] and in [12]. The result in [13], in assay [14], in assay [16] and in assay [20] was inactive.
As to `Cc1nc2n(c(=O)c1CCN1CCC(c3noc4cc(F)ccc34)CC1)CCC[C@H]2O`, the Potency result in assay [1], in assay [2], in [3], in assay [5], in assay [7] and in assay [18] was “inactive” throughout. Further, the Potency result in assay [15] and in assay [19] was “inactive” in each case. In addition, the outcome in [4], in [6], in [8], in assay [9], in assay [10] and in assay [11] was inactive. Besides, the outcome in assay [12], in [14], in assay [16], in assay [20] and in [17] was inactive.
With `CC1COc2ccccc2N1` (stereo not given), the Potency entry in assay [1], in assay [3], in [5], in assay [7] and in assay [15] was “inactive” each time. Besides, the Potency in assay [2] was 0.969 µM (active). The compound was classed as inactive in assay [4], in [6], in assay [8], in assay [9], in assay [10] and in assay [11]. Also, the result in [13], in assay [14], in assay [16] and in [20] was inactive.
As to `CC(CC=O)CCCC(C)(C)O` (stereo not given), the Potency result in assay [1], in [2], in [3], in [5], in assay [7] and in [15] was “inactive” in each case. In addition, the compound was called inactive in assay [4], in [6], in [8], in assay [9], in assay [11] and in assay [14]. Also, the outcome in [16] and in assay [20] was inactive.
For `Cc1ccc2c(c1)OCC(=O)CO2`, the Potency result in assay [1], in assay [2], in [3], in [5], in assay [7] and in assay [18] was “inactive” throughout. For the same compound, the Potency entry in assay [15] and in assay [19] was “inactive” throughout. In addition, the compound was called inactive in [4], in assay [6], in assay [8], in assay [10], in [11] and in [12]. Further, the call in [13], in assay [14] and in assay [16] was inactive.
Regarding `C=CCCCCCCCCCCCC`, the Potency result in [1], in assay [2], in assay [3], in assay [5], in assay [18] and in [15] was “inactive” each time. Besides, in assay [19], the Potency entry was “inactive”. For the same compound, the call in [4], in assay [6], in [8], in [9], in [10] and in assay [11] was inactive. For the same compound, the outcome in [12], in [14], in [16], in assay [20] and in assay [17] was inactive.
For the compound `C[C@H](CCC(=O)O)[C@H]1CC[C@H]2[C@@H]3C(=O)C[C@@H]4CC(=O)CC[C@]4(C)[C@H]3CC(=O)[C@]12C`, the Potency result in [1], in assay [2], in assay [3], in [5] and in [15] was “inactive” throughout. The compound was classed as inactive in assay [4], in [6], in [8], in assay [9], in assay [10] and in assay [11]. Also, the call in assay [12], in [14], in assay [16], in assay [20] and in assay [17] was inactive.

The values are drawn from PubChem BioAssay (Tox21).
